Screens (PubChem)
NPR2 activator: human GC-B receptor activators, primary screen, HEK293 GC-B cells, cGMP TR-FRET, EC30 CNP; Atrial natriuretic peptide receptor 2 (Homo sapiens), P20594; 0% at EC30 CNP, 100% saturating CNP; activation, % at 10 µM; 370,000 compounds, 0.11% hits; AID 1920062, 2024;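 active means activation at 10 µM reaching about 35% in either raw or pattern-adjusted values, limit read from the data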
Rce1 inhib: yeast Rce1p protease inhibitors, primary screen, biochemical, fluorescence, cell-free homogeneous; yeast membranes, quenched prenylated peptide cleavage fluorescence; 290,000 compounds, 0.27% hits; AID 2563, 2010; calls only; CAAX prenyl protease 2 (Saccharomyces cerevisiae (strain ATCC 204508 / S288c)), Q03530;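 active means fall in fluorescence gain of 50% or more versus controls, with final raw signal at or below 3038400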;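 further: plate controls were neutral control wells for no effect and wells lacking membranes for full effect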
Target sequence (Q03530 whole entry, looked up): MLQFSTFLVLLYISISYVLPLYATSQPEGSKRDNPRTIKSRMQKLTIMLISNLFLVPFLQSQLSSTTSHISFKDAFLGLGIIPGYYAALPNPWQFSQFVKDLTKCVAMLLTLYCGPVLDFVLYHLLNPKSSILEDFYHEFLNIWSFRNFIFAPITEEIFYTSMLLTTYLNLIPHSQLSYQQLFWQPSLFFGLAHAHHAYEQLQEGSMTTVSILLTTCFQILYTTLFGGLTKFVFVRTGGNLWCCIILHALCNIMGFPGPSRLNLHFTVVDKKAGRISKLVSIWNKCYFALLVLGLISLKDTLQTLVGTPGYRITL
PLCg1 inh: PLC-gamma1 enzyme inhibitors, primary screen, biochemical, fluorescence, purified enzyme; inhibition, % at 12.2 µM; fluorogenic substrate; 1-phosphatidylinositol 4,5-bisphosphate phosphodiesterase gamma-1 (Homo sapiens), P19174; 370,000 compounds, 0.84% hits; in the data active means inhibition above about 9.5%
GC-A act: GC-A stimulated cGMP production enhancers – HEK293 GC-A cells, cGMP TR-FRET, EC30 ANP, primary screen | Atrial natriuretic peptide receptor 1 (Homo sapiens), P16066 | 0% at EC30 ANP, 100% saturating ANP | activation, % at 10 µM | 370,000 compounds, 0.14% hits; in the data active means activation above about 40%
PfM18AAP inh: PfM18AAP inhibitors, malaria aminopeptidase, primary screen, biochemical, QFRET, recombinant enzyme; M18 aspartyl aminopeptidase (Plasmodium falciparum 3D7); H-Glu-NHMec fluorogenic cleavage; inhibition, % at 7.35 µM; 290,000 compounds, 1.2% hits;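 active means inhibition above the campaign mean inhibition over all tested compounds plus 3 SD, cut at about 28% in these data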;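 further: 0% = plate median of test compound wells and 100% = 2 mM ZnCl2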
PLCb3 inh: human PLC-beta3 inhibitors, primary screen, biochemical, fluorescence | 1-phosphatidylinositol 4,5-bisphosphate phosphodiesterase beta-3 (Homo sapiens), Q01970 | Purified PLC-beta3, fluorogenic substrate | inhibition, % at 12.2 µM | 370,000 compounds, 0.18% hits | AID 720704, 2013; in the data active means inhibition above about 11%;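 further: 0% = median of compound wells on plate and 100% = full blocker control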
Numbers without * were called inactive; i = inactive; ? = inconclusive; . = no result shown; + = active, no number. Shown are actives, neighbours in structure and some others; about 2.2% of the full set was active somewhere.

SMILES	NPR2 activator	Rce1 inhib	PLCg1 inh	GC-A act	PfM18AAP inh	PLCb3 inh
COc1ccc(-c2oc3ccccc3c2C(=O)OCc2ccccc2OC)cc1	-7	+	-193	1	7	-300
CCC1CCCCN1C(=O)Cn1c(=O)oc2ccccc21 (stereo not given)	2	i	0	2	29*	3
COc1ccc(CN2C/C(=C/C3=CCCCC3)N(C(=O)OCc3ccccc3)C2=N)c(OC)c1	1	.	-4	-1	.	-2
CCCC(=O)Nc1nc2c(C)c(Cl)ccc2s1	-3	i	0	43*	-8	-7
O=C(OCc1nnc(-c2ccc(Cl)cc2)o1)c1ccncc1	-3	i	-4	0	-12	-4
COc1ccc(S(=O)(=O)N2CCN(CC(=O)Nc3c(C)n[nH]c3C)CC2)cc1OC	1	.	0	0	.	6
CCCCN(CC)CCNC(=O)c1cc2c(-c3ccc(Cl)cc3)nn(C)c2s1	-5	+	-107	-16	-4	-161
Cc1ccc2sc(NC(=O)CN3C(=O)CCC3=O)nc2c1C	7	i	3	50*	-4	5
COCCNC(=S)Nc1ccc(N2CCOCC2)c(S(=O)(=O)Nc2ccc(Cl)cc2)c1	10	.	4	10	.	5
COC(=O)[C@]12C[C@H](CC(=O)N3CCCC3)C(=O)N(Cc3ccccc3)C1=C[C@H](C(C)(C)C)O[C@@H]2C	-7	.	1	-6	.	0
CC(C)(C)[C@H](NC(=O)c1cc(Cl)cc(Cl)c1)C(=O)N1CCC[C@H]1C(=O)N[C@H](C#N)CC(=O)O	-5	.	-1	-2	.	3
Cc1sc2ccc3sccc3c2[n+]1C	13	i	2	13	30*	3
CCOc1ccc(N(CC(=O)Nc2c(C)n(C)n(-c3ccccc3)c2=O)S(=O)(=O)c2cc(OC)ccc2OC)cc1	-1	.	0	-1	.	0
c1ccn(-c2ccc(-c3noc(CCc4ccncc4)n3)cc2)c1	-9	.	7	-2	.	4
Cc1cccc(NC(=O)CN(C)S(=O)(=O)c2ccc(Cl)cc2)n1	8	i	-2	-5	1	4
CCC1(c2ccccc2)NC(=O)N(CC(=O)Nc2ccc3c(C)cc(=O)oc3c2)C1=O (stereo not given)	-6	+	-368	-2	.	-367
COc1ccc(C(=O)CCS(=O)(=O)c2ccc(F)cc2)cc1OC	0	i	0	-1	-68	-7
COc1ccc(CNC2CCC23CCCCC3)cc1OC (stereo not given)	-1	.	0	-4	.	4
Cc1ccc2nc(-c3ccc(Cl)cc3)c(Cc3cccc(F)c3)n2c1	36*	.	-7	27	.	-11
O=C(CN1C(=O)/C(=C/c2cccc(Cl)c2)SC1=S)NC1C=CS(=O)(=O)C1 (stereo not given)	-6	i	-11	-10	30*	-25
COc1ccc(-c2ccn(-c3cccc(F)n3)n2)cc1	0	.	-10	4	32*	-14
c1ccc(C2=NOC(c3nnc(-c4ccccc4)o3)C2)cc1 (stereo not given)	1	i	2	1	.	1
c1ccc2c(C3=NNC(=NC4CC4)SC3)c[nH]c2c1	4	i	-8	1	32*	-19
CCn1c(C)nc2c(=O)oc3ccccc3c21	1	+	-3	7	0	1
Cc1nc2cc(C(=O)O)ccc2s1	4	i	1	-1	30*	1
SMILES	NPR2 activator	Rce1 inhib	PLCg1 inh	GC-A act	PfM18AAP inh	PLCb3 inh
Cc1ccc(Nc2c(-c3ccccc3O)nc3cnccn23)cc1	17	i	-67	48*	4	-70
O=c1oc2ccccc2c(NCc2ccccc2)c1[N+](=O)[O-]	2	i	1	4	4	1
COC(=O)C[C@@H]1CC[C@@H]2[C@H](COc3ccc(NC(=O)c4ccc5c(c4)OCO5)cc3C(=O)N2C)O1	6	.	-2	7	.	0
Cc1ccc(Cc2c(-c3ccc(C)cc3)nc3ccc(Cl)cn23)cc1	37*	.	-4	30	.	-7
CCc1nnc(N/N=C/c2ccc(O)c(OC)c2)n1N	-2	i	9	-3	-1	2
Cc1ccc(C2N(C)c3ccccc3-c3nc4ccccc4n32)o1 (stereo not given)	-25	?	i	-36	4	i
COc1ccccc1N/N=C/c1ccc2c(c1)OCO2	-5	i	-4	-2	31*	-6
COC(=O)[C@]12C[C@H](CC(=O)NCc3ccc(C)o3)C(=O)N(CCC3=CCCCC3)C1=C[C@H](C1CCCC1)O[C@@H]2C	-5	.	-2	-3	.	-1
O=C(c1cnn2c(C(F)(F)F)cc(-c3ccc4c(c3)OCO4)nc12)N1CCCCC1	49*	i	-22	44*	2	-30
CCCc1cn(-c2ccc3c(c2)[C@]2(CC(=O)N(C)C2c2ccccc2)C(=O)N3CC(C)C)nn1 (stereo not given in full)	3	.	-2	1	.	-5
Cc1ccc(C(=O)CCS(=O)(=O)c2ccc(F)cc2)cc1	-6	i	1	52*	-53	-6
COc1ccccc1-n1c(-c2ccccc2)c[nH]c1=S	1	+	0	1	9	0
O=C1/C(=C\c2ccco2)SC(=S)N1c1ccc(O)cc1	-2	i	1	-10	31*	-2
O=C(O)c1ccc(N/N=C/c2cn(Cc3ccccc3F)c3ccccc23)cc1	0	+	-96	0	15	-136
COC(=O)CNC(=O)C1Cc2ccccc2CN1S(=O)(=O)c1ccc(F)cc1 (stereo not given)	2	i	9.6*	0	-1	-1
CC(C)C[C@@H]1COc2cc(Br)ccc2S(=O)(=O)N1Cc1cn(CC2CCCCC2)nn1	11	.	-2	2	.	-5
C[C@H](O)Cc1cn(-c2cc3cc(C#Cc4ccsc4)ccc3oc2=O)nn1	0	.	-12	47*	.	-22
CCOC(=O)c1cnc(-n2cc(C)cn2)nc1NCc1ccc2c(c1)OCO2	45*	i	-5	34	-3	-1
